Assay outcomes: PubChem, National Center for Advancing Translational Sciences (NCATS)
Only some compounds are listed: those with a hit (about 6.9% of all), similar ones and a draw of the others.
MCF10A rerep: induces DNA re-replication in MCF 10a normal breast cells. MCF 10A DNA re-replication, Hoechst nuclear intensity, 48 h. Potency, µM (series often up to 46.1 µM), inactives show at the top dose activity, positive = re-replication, hits mostly activators. actives 2.9% (n = 350,000); also: potency is read from the fitted curve at half-maximal effect; % of control where 0% means no effect; nearly all actives have a fitted effect of over 50% in size
Vif-A3G inh: blocks the Vif interaction with human APOBEC3G | Q9HC16 | actives 0.076% (n = 410,000) | HeLa A3G-eYFP + Vif (tagged APOBEC3G with the HIV-1 protein that degrades it), YFP fluorescence, overnight | Potency, µM (top dose mostly 46.1 µM), for the others: at the highest dose activity, negative = active, most hits filed as inhibitors; also: potency is read from the fitted curve at half-maximal effect; % is scaled to controls: 0 for no effect and ±100 for the full control effect; nearly all actives have a fitted effect of over 60% in size
Target sequence (Q9HC16 whole entry, looked up): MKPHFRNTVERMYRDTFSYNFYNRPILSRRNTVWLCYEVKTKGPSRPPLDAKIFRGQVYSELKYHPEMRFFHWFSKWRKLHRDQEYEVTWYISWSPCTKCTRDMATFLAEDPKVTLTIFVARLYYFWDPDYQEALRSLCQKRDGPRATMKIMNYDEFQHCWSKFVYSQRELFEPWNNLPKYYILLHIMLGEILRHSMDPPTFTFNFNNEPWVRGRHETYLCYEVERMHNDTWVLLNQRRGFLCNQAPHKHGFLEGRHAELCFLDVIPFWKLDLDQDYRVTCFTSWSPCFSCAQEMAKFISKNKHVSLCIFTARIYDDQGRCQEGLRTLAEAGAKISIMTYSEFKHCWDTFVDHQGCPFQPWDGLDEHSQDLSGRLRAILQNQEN
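HeLa cells stably expressing Vif and C-terminally eYFP-tagged A3G, seeded overnight at 37 deg C, then exposed to compound by pintool overnight at 37 deg C. Rise in yellow fluorescence (Ex 488/Em 500-530, Acumen) marks blocked Vif-driven A3G degradation.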
SW480 rerep: induces DNA re-replication in SW480 colon adenocarcinoma cells | Potency, µM (top dose mostly 46.1 µM), for inactives: at the highest dose re-replication activation, usual class: activators | AID 624297 | SW480 DNA re-replication, Hoechst DNA content imaging, 48 h | actives 1.8% (n = 340,000); also: potency is read from the fitted curve at half-maximal effect; % of control where 0% means no effect; nearly all actives have a fitted effect of over 55% in size
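Image-based read-out: total Hoechst fluorescence of nuclei (405 nm excitation, 500-530 nm emission), with hits raising the fraction of high-intensity nuclei. SW480 colon cells incubated 48 hr with compounds at 37 C.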
IL1B secr inh: inflammasome signaling inhibition, IL-1 beta readout. activity change, % at 57.5 µM. AID 743279. THP-1 LPS/ATP IL-1B secretion, AlphaLISA, 16 h; stronger effect = lower value. actives 4.7% (n = 360,000); in the data active = activity change below about -50%; inconclusive = mostly about -30% to -49%; also: % is scaled to controls: 0 for no effect and ±100 for the full control effect
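Secreted IL-1B measured by AlphaLISA bead assay after 16 h compound exposure of THP-1 cells; compounds (final up to 57.5 uM) added 1 h before LPS (250 ng/mL) and ATP (1.25 mM) stimulation; lower signal means less secretion.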
Vif-A3F inh: Vif-A3F binding inhibition; HeLa A3F-eYFP + Vif (tagged APOBEC3F with the HIV-1 protein that degrades it), YFP fluorescence increase; Potency, µM (top dose mostly 46.1 µM), for the others: at the highest dose activity, negative = active; actives 0.2% (n = 390,000); also: potency is read from the fitted curve at half-maximal effect; % of control where 0% means no effect; nearly all actives have a fitted effect of over 65% in size
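HeLa cells stably expressing A3F-eYFP plus Vif, plated and incubated overnight at 37 deg C, then exposed to compounds overnight at 37 deg C. Blocked degradation read as raised yellow fluorescence (Ex 488/Em 500-530).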
Giardia kill: kills Giardia lamblia; Giardia lamblia trophozoite viability; activity change, % at 7.66 µM, hits read low; actives 0.15% (n = 340,000); AID 540267; in the data active = activity change below about -80%; inconclusive = between about -30% and that limit;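 also: parasites exposed to compound for two days anaerobically before the ATP read; % is scaled to controls: 0 for no effect and ±100 for the full control effect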
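ATP-content bioluminescence gauges trophozoite survival. Cells (100/well) receive compound and incubate anaerobically for 48 hrs at 37 deg C; detection reagent follows for 15-30 min at room temperature.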
* = called active by the depositor; ? = inconclusive; . = no result shown. Unless noted, calls follow the shape of the dose curve; as a rule, active = well fitted curve in the direction sought with a large enough effect; inconclusive = small, poorly fitted or top-dose-only effect, or another doubt; inactive = no such curve, though single readings can be large; an effect the other way counts as inactive or inconclusive.

SMILES | MCF10A rerep | Vif-A3G inh | SW480 rerep | IL1B secr inh | Vif-A3F inh | Giardia kill
COc1ccccc1N1CCN(C(=O)c2oc3ccc(F)cc3c2C)CC1 | ? | ? | ? | 33 | 3% | 10
Cc1ccn2c(NC3CCCC3)c(-c3ccncc3)nc2c1 | 3% | -14% | -26% | -11 | -1% | 3
COc1ccccc1NC(=S)Nc1ccccn1 | 18% | -1% | ? | -58* | 2% | -12
O=C(N[C@@H]1C/C=C\C[C@H](CC(=O)N(CCO)Cc2ccccc2)C(=O)N[C@@H](Cc2ccccc2)COC1=O)OCC1c2ccccc2-c2ccccc21 | 13µM* | -15% | ? | 17 | 1% | -20
C/C(=N\Nc1cc(N2CCOCC2)ncn1)c1ccccc1 | 1% | 1% | 23% | -79* | -8% | -18
COc1ccc(-n2c(SCC(=O)NCC3CCCO3)nc3n[nH]c(C)c3c2=N)cc1 (configuration not stated) | 14% | -7% | 1% | -56* | -2% | -12
c1ccc2c(CCc3ccncc3)cccc2c1 | 12% | -9% | ? | -88* | 2% | 16
COC(=O)[C@@]12C[C@@H](CC(=O)NCc3cccc4ccccc34)C(=O)N(Cc3ccco3)C1=CCC(C)(C)C2 | . | . | . | -71* | . | .
CC(=O)c1cccc(NC(=O)[C@H](Cc2ccccc2)N2Cc3ccccc3C2=O)c1 | . | -7% | . | . | -6% | .
CCOc1ccc(-n2c(N)c(C(=O)NCc3ccco3)c3nc4ccccc4nc32)cc1 | 13µM* | -16% | ? | -96* | -6% | 0
CC1(C)N=C(SCc2ccc(F)cc2)c2ccccc2N1 | . | 0% | . | . | 1% | .
CC[C@@H]1C(c2ccc(F)cc2)=NN(c2ccc(Br)cc2)[C@H]1C(=O)N1CCOC1=O | 16µM* | ? | 0.58µM* | -74* | -2% | 12
CSc1ccc2nnc(-c3ccc(C)cc3)n2n1 | . | 1% | . | . | . | ?
CC(C)N(C)C1CCN(S(=O)(=O)c2ccc3[nH]c(=O)ccc3c2)CC1 | . | 4% | . | . | 4% | .
COc1cc(N2CCCC2)c(OC)cc1/C=C(/C#N)c1ccc(Br)cc1 | 23µM* | ? | 2% | 0 | 4µM* | 1
Cc1cc(C)n(C(C)CC(=O)Nc2cccc(C#N)c2)n1 (configuration not stated) | . | 0% | . | . | -2% | .
O=C(CSc1nc2ccccc2c(=O)n1CCCN1CCOCC1)c1c[nH]c2ccccc12 | ? | -12% | ? | -110* | 0% | 10
NC(=O)c1c(NC(=O)C2CCCO2)sc2c1CCC2 (configuration not stated) | -7% | 3% | -15% | -26 | -3% | -8
COc1ccc2c(c1)[C@H]1[C@H](CO2)[C@H](c2ccccc2)[C@]2(C)C(=O)N(Cc3ccc(C)cc3)CC(=O)N12 | 6% | -4% | ? | -56* | -3% | -12
CCOC(=O)C(=O)NCC(c1ccco1)S(=O)(=O)c1cccs1 (configuration not stated) | -6% | 2% | -32% | -51* | -12% | -4
CC[C@@H]1/C=C(\C)C[C@H](C)C[C@H](OC)[C@H]2O[C@@](O)(C(=O)C(=O)N3CCCC[C@H]3C(=O)O[C@H](/C(C)=C/[C@@H]3CC[C@H](Cl)[C@H](OC)C3)[C@H](C)[C@@H](O)CC1=O)[C@H](C)C[C@@H]2OC | 6% | . | 1% | . | . | .
O=C(CSc1nnc(CCc2ccccc2)n1-c1ccc(Cl)cc1)c1ccccc1 | ? | -5% | -5% | -64* | 3% | -13
O=C(N/N=C/c1ccccc1OC(F)F)c1cc(-c2ccncc2)nc2ccccc12 | 4.6µM* | ? | 12µM* | 75 | ? | -18
c1coc(CNc2c3c(nc4ccccc24)CCC3)c1 | 18µM* | -16% | ? | -74* | -7% | 12
Cc1cc(C(c2nnnn2Cc2ccccc2)N2CCOCC2)c(C)n1-c1ccc2c(c1)OCO2 (configuration not stated) | -2% | -10% | -4% | -97* | -4% | -21
